{"source": "PubChem BioAssay (NCATS)", "note": "Records with an inconclusive call do not appear. Calls of active or inactive are those of the source. Calls follow the shape of the dose curve; as a rule, active = well fitted cell-killing curve with a large enough effect; inconclusive = small, poorly fitted or top-dose-only effect; inactive = flat fitted curve, though single readings scatter."}
{"assay": "Cell Viability - LYMP2-012 (AID 982);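 also: cellular ATP by luciferase luminescence where a drop means cytotoxicity; cells exposed to compound for one day before reading; 0% = DMSO only and full loss = 92 µM tetraoctylammonium bromide; nearly all actives have a fitted effect of over 55% in size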", "conditions": "LYMP2-012 lymphoblastoid cell viability qHTS; series mostly up to 92.2 µM; activity change, negative = cytotoxicity: at the top concentration", "description": "NIH Chemical Genomics Center [NCGC]\nNIH Molecular Libraries Screening Centers Network [MLSCN]\nNational Institutes of Environmental Health Sciences [NIEHS]\nNational Toxicology Program [NTP]\nWe have developed a 1536-well cell-based assay for quantitative high throughput screening (qHTS) against a number of cell lines to determine in vitro cytotoxicity of small molecules. This particular assay uses a human lymphoblastoid cell line (LYMP2-012) purchased from Coriell Institute for Medical Research.\nNCGC Assay Protocol Summary:\nThe CellTiter-Glo luminescent cell viability assay (Promega) is a homogeneous method to measure the number of viable cells in culture. The end point readout of this assay is based on quantitation of intracellular ATP, an indicator of metabolic activity, using the luciferase reaction. Luciferase catalyzes the oxidation of beetle Luciferin to oxyluciferin and light in the presence of ATP. The luminescent signal is proportional to amount of ATP present.\nUsing the CellTiter-Glo luminescent cell viability assay, the amount of cellular ATP was measured in the lymphoblastoid cell line with complete culture medium following compound treatment for 24 hours. The assay was performed in opaque white Kalypsys 1536-well plates. In the screen, tetraoctylammonium bromide was used as positive control. Library compounds were measured for their ability to cause acute toxicity in the cell line, as reflected by a decrease in intracellular ATP levels, in a concentration-dependent manner. […] AC50 values were determined from concentration-response data modeled with the standard Hill equation.\nqHTS protocol for CellTiter Glo lymphoblastoid cellular assay\n[Step] [Parameter] [Value] [Description]\n1. Reagent; 5 uL; 2500 lymphoblastoid cells/well\n2. Time; 5 hr; 37 C incubation\n4. Controls; 23 nL; Tetraoctylammonium bromide 6.4pM to 92 uM\n5. Time; 24 hr; 37 C incubation\n6. Reagent; 5 uL; CellTiter Glo reagent\n7. Time; 30 min; Room Temperature\n8. Detection; Luminescence; Viewlux plate reader\nKeywords: cell viability, cytotoxicity, lymphoblastoid cell line, luminescence, NTPHTS, NTPHTS_NCGC, NIEHS, DSSTox, MLSMR, MLSCN, NIH Roadmap, qHTS, NCGC"}
{"smiles": "Cc1cccc(C#N)c1", "activity change, negative = cytotoxicity": "-2.71% (inactive)"}
{"smiles": "c1ccc2c(c1)CCCC2", "activity change, negative = cytotoxicity": "1.14% (inactive)"}
{"smiles": "C=CC(=C)C", "activity change, negative = cytotoxicity": "9.5% (inactive)"}
{"smiles": "C=C(Cl)Cl", "activity change, negative = cytotoxicity": "-2.42% (inactive)"}
{"smiles": "OCC1CO1", "note": "(stereo not given)", "activity change, negative = cytotoxicity": "2.4% (inactive)"}
{"smiles": "Brc1ccc(Oc2cc(Br)c(Br)cc2Br)c(Br)c1", "Potency": "inactive"}
{"smiles": "COc1ccc(N)cc1", "Potency": "inactive"}
{"smiles": "C=CCOC(=O)c1ccccc1N", "activity change, negative = cytotoxicity": "-4.37% (inactive)"}
{"smiles": "CC(Cl)Cl", "activity change, negative = cytotoxicity": "1.75% (inactive)"}
{"smiles": "Nc1ccc(Br)cc1", "activity change, negative = cytotoxicity": "3.49% (inactive)"}
{"smiles": "Cc1ccc([N+](=O)[O-])cc1C", "activity change, negative = cytotoxicity": "1.48% (inactive)"}
{"smiles": "S=C=Nc1cccc2ccccc12", "activity change, negative = cytotoxicity": "-5.97% (inactive)"}
{"smiles": "Cc1ccccc1N", "Potency": "inactive"}
{"smiles": "COC1=CC(=O)O[C@@H](/C=C/c2ccc3c(c2)OCO3)C1", "activity change, negative = cytotoxicity": "-9.9% (inactive)"}
{"smiles": "ClC(Cl)=C(Cl)Cl", "Potency": "inactive"}
{"smiles": "COP(=S)(OC)Oc1ccc([N+](=O)[O-])cc1", "activity change, negative = cytotoxicity": "-2.66% (inactive)"}
{"smiles": "Clc1nc(Cl)nc(Nc2ccccc2Cl)n1", "activity change, negative = cytotoxicity": "-16.9% (inactive)"}
{"smiles": "c1ccc(-c2ccccc2)cc1", "activity change, negative = cytotoxicity": "10.1% (inactive)"}
{"smiles": "CCOP(=S)(OCC)Oc1ccc([N+](=O)[O-])cc1", "Potency": "inactive"}
{"smiles": "O=NN(c1ccccc1)c1ccccc1", "activity change, negative = cytotoxicity": "-9.16% (inactive)"}
{"smiles": "O=NN(CCO)CCO", "activity change, negative = cytotoxicity": "-0.16% (inactive)"}
{"smiles": "CCCOC(=O)c1ccccc1C(=O)OCCC", "activity change, negative = cytotoxicity": "6.53% (inactive)"}
{"smiles": "COc1ccc(C=O)cc1OC", "activity change, negative = cytotoxicity": "-3.46% (inactive)"}
{"smiles": "Clc1ccc2ccccc2c1", "activity change, negative = cytotoxicity": "3.6% (inactive)"}
{"smiles": "O=C=NC1CCCCC1", "Potency": "inactive"}
{"smiles": "CCOc1ccc(N)cc1", "activity change, negative = cytotoxicity": "-13% (inactive)"}
{"smiles": "[O-][Br+2]([O-])O", "Potency": "inactive"}
{"smiles": "COC1=CC(=O)OC(CCc2ccccc2)C1", "note": "(stereo not given)", "activity change, negative = cytotoxicity": "-7.57% (inactive)"}
{"smiles": "C=CC(C)=O", "activity change, negative = cytotoxicity": "-11.1% (inactive)"}
{"smiles": "CC(C)(C)OO", "Potency": "inactive"}
{"smiles": "O=S1OCC2C(CO1)C1(Cl)C(Cl)=C(Cl)C2(Cl)C1(Cl)Cl", "note": "(stereo not given)", "activity change, negative = cytotoxicity": "-31.2% (inactive)"}
{"smiles": "ClC(Cl)(Cl)c1ccccc1", "Potency": "inactive"}
{"smiles": "c1nc[nH]n1", "activity change, negative = cytotoxicity": "14.1% (inactive)"}
{"smiles": "O=[N+]([O-])c1cccc2ccccc12", "activity change, negative = cytotoxicity": "2.73% (inactive)"}
{"smiles": "Nc1c(Cl)c(Cl)nc(C(=O)O)c1Cl", "activity change, negative = cytotoxicity": "-3.28% (inactive)"}
{"smiles": "Cc1ccc(O)c(C)c1", "activity change, negative = cytotoxicity": "22.7% (inactive)"}
{"smiles": "CCC[CH2][Sn]([Cl])([Cl])[Cl]", "activity change, negative = cytotoxicity": "-5.72% (inactive)"}
{"smiles": "C[C@]12CC[C@H]3[C@@H](CCC4=CC(=O)CC[C@@]43C)[C@@H]1CC[C@@H]2O", "activity change, negative = cytotoxicity": "2.51% (inactive)"}
{"smiles": "Clc1cc(Cl)c(-c2cc(Cl)c(Cl)cc2Cl)cc1Cl", "activity change, negative = cytotoxicity": "-2.86% (inactive)"}
{"smiles": "C=CC1CC=CCC1", "note": "(stereo not given)", "activity change, negative = cytotoxicity": "-10.8% (inactive)"}
